Measurements taken from PubChem BioAssay.
The source made the active and inactive calls. Unless noted, how the calls were made is not given here.

Legend:
[1] = system: XIP peptide (Xip251-270) binding; assay: small-molecule binders of XIP peptide, primary screen, biochemical, small-molecule microarray, fluorescence 635/667 nm, 0.1 µg/mL protein (AID 1182); conditions: fluorescent protein binding, 635 nm, higher = more signal, called active from +8 up or from −8 down
XIP peptide (Xip251-270) = assay: small-molecule binders of XIP peptide, primary screen, biochemical, small-molecule microarray, fluorescence 635/667 nm, 0.5 µg/mL protein (AID 1183); conditions: small-molecule microarray binding, fluorescence 635 nm; higher = more signal
[2] = Plasmodium falciparum growth inhibition, primary screen, strain 3D7, DAPI fluorescence, 100 nL (AID 1184);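 further: parasites grown inside human red blood cells in medium with human serum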; conditions: P. falciparum 3D7 growth, 3 d, higher = more signal
[3] = molecular target: Homeobox protein Hox-A13 (Mus musculus) (UniProt Q62424); assay: inhibitors of HoxA13-DNA binding, primary screen, biochemical, fluorescence polarization, labeled oligonucleotide (AID 1185); conditions: 15 min, higher = more signal, called active from +8 up or from −8 down
Chain of Homeobox protein Hox-A13 (Mus musculus) (Q62424 whole entry, looked up): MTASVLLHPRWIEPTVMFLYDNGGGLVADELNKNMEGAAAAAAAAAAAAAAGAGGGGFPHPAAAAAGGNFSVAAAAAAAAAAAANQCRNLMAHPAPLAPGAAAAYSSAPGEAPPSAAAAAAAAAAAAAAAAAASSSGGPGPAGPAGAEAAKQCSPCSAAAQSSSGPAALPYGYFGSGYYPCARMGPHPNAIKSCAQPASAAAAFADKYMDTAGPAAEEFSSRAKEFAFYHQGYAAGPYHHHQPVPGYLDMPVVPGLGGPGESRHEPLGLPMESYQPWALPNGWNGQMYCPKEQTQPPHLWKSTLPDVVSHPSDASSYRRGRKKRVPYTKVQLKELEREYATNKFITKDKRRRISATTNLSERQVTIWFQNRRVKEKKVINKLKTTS

[4] = inhibitors of hydroxyurea-induced Chk1 phosphorylation, primary screen, imaging, HeLa, phospho-Chk1 antibody, percent positive cells (AID 1186); conditions: hydroxyurea-induced phospho-Chk1 immunofluorescence imaging, higher = more signal
[5] = inhibitors of hydroxyurea-induced Chk1 phosphorylation, primary screen, imaging, HeLa, phospho-Chk1 nuclear intensity (AID 1187); conditions: hydroxyurea-induced phospho-Chk1 immunofluorescence imaging, higher = more signal

SMILES	composite z-score [1]	composite z-score (XIP peptide (Xip251-270))	z-score [2]	z-score [3]	z-score [4]	z-score [5]
COC(=O)[C@H]1[C@@H]2COc3ccccc3[C@H]2N[C@H]1C(=O)OC	0.22 (inactive)	0.522	0.535	-0.726 (inactive)	-0.953 (inactive)	-0.134 (inactive)
CCCC=C(CCC)[C@@H](NS(=O)(=O)c1ccc(-c2ccccc2)cc1)c1ccc(C(=O)OC)cc1	0.046 (inactive)	-0.203	-1.37	-1.02 (inactive)	-0.361 (inactive)	-0.761 (inactive)
COCCOC(=O)N1C(=O)[C@@]2(c3cc(C#CCC(C(=O)OC)C(=O)OC)ccc31)[C@H](C(=O)N1CCN(c3ncccn3)CC1)[C@H]1C(=O)O[C@H](c3ccccc3)[C@H](c3ccccc3)N1[C@@H]2c1ccc(O)cc1	1.36 (inactive)	0.843	-2.08	-0.323 (inactive)	-0.447 (inactive)	-0.685 (inactive)
C=CC[C@@]1(C(=O)N2CCOCC2)N=C(c2ccc(OCCCO)cc2)O[C@@H]1c1ccccc1	1.79 (inactive)	-0.526	-1.74	-5.67 (inactive)	-0.648 (inactive)	-0.241 (inactive)
O=[N+]([O-])c1ccc(C[n+]2ccc3ccc(O)cc3c2)o1	1.14 (inactive)	0.676	0.87	-5.47 (inactive)	-0.0465 (inactive)	-0.0404 (inactive)
CCN1C(C)=C(C(=O)OC)[C@@H](c2ccccc2)N2C(=O)[C@](O)(C(=O)OC)[C@@H](c3ccccc3)C(C(=O)c3ccccc3)=C12	-0.176 (inactive)	0.283	0.245	-4.23 (inactive)	–	–
C[N+](C)(C)CCCCNC(=O)[C@H]1C[C@H]2C(=O)NCC(=O)N2[C@H]1c1cccc(OCCO)c1	1.88 (inactive)	0.839	0.312	-2.52 (inactive)	0.0452 (inactive)	-0.0729 (inactive)
CC(=O)NCCCC[C@@H]1NC(=O)[C@H]2C[C@@H](C(=O)NCCCCCCN(C)C)[C@@H](c3ccc(O)cc3)N2C1=O	1.76 (inactive)	0.832	-1.01	-1.9 (inactive)	0.0655 (inactive)	0.0377 (inactive)
COc1ccc(-c2ccccc2[C@@H]2N[C@H](C(=O)O)CC[C@H]2C)cc1	0.351 (inactive)	0.0228	-0.907	1.08 (inactive)	–	–
CO[C@H]1COC(=O)[C@@H](Cc2ccccc2)NC(=O)[C@@H](C)COC(=O)CC=C[C@@H]1C	-0.404 (inactive)	0.43	-0.0923	-0.866 (inactive)	–	–
COc1cccc([C@@H]2[C@@H](C)CC[C@H]3C(=O)N(C)[C@@H](C(C)C)C(=O)N23)c1	-0.297 (inactive)	0.247	0.451	-0.0898 (inactive)	–	–
CN(C)c1ccc(C(O)C2C=CC3C(=O)NC(=O)C3N2Nc2ccc(Cl)cc2Cl)cc1 (stereo unspecified)	-0.0906 (inactive)	0.16	-0.599	-4.19 (inactive)	-0.0923 (inactive)	0.0147 (inactive)
CO[C@H]1COC(=O)CC=C[C@H](C)[C@@H](OC)COC(=O)CC=C[C@@H]1C	0.878 (inactive)	0.695	0.648	-0.307 (inactive)	–	–
O=C/C=C/c1ccc(/C=C/c2ccccc2)cc1	-0.837 (inactive)	-0.443	3.9	0.0626 (inactive)	0.144 (inactive)	0.848 (inactive)
O=C1c2ccccc2[C@](Cc2ccccc2I)(C(=O)NCC(F)(F)F)[C@H](c2ccc(CO)cc2)N1Cc1ccccc1C(F)(F)F	0.57 (inactive)	0.188	0.121	-2.47 (inactive)	-0.103 (inactive)	0.14 (inactive)
COc1cccc([C@@H]2[C@@H](C)CC[C@H]3C(=O)N4[C@H](c5cccc(OC)c5)[C@@H](C)CC[C@H]4C(=O)N23)c1	-0.142 (inactive)	0.379	0.137	-1.96 (inactive)	–	–
O=C(O)[C@@H]1Cc2c([nH]c3ccccc23)[C@@H](c2ccccc2)N1	0.0176 (inactive)	0.0822	-0.421	0.969 (inactive)	–	–
CCCC=C(CCC)[C@@H](NS(=O)(=O)c1ccc(C(F)(F)F)cc1)c1ccc(-c2ccccc2)cc1	0.14 (inactive)	0.0936	-0.334	-1.61 (inactive)	-0.208 (inactive)	-0.144 (inactive)

SMILES	composite z-score [1]	composite z-score (XIP peptide (Xip251-270))	z-score [2]	z-score [3]	z-score [4]	z-score [5]
Cc1ccc(S[C@]2(C(=O)NCCCN(C)C)CC(=O)N(Cc3ccccc3)[C@@H]2c2ccc(CO)cc2I)cc1	0.066 (inactive)	0.119	0.0943	-2.06 (inactive)	0.379 (inactive)	0.637 (inactive)
COC(=O)c1c(CC[C@@H](CO)NC(=O)N[C@H](Cn2cc(-c3cncn3C)nn2)C(C)C)oc(C(C)=O)c1C(=O)OC	1.88 (inactive)	-0.0139	-2.19	3.03 (inactive)	-0.139 (inactive)	0.233 (inactive)
O=C1O[C@H](c2ccccc2)[C@H](c2ccccc2)N2[C@H]1[C@@H](C(=O)NC[C@H](O)c1ccccc1)[C@]1(C(=O)Nc3ccc(C#CC4=CCCCC4)cc31)[C@H]2c1ccc(OCCO)cc1	1.21 (inactive)	0.658	-0.435	3.43 (inactive)	-0.22 (inactive)	-0.301 (inactive)
C=C(COC)/C(=C/C[C@@H](OC(=O)c1ccncc1)c1ccc(OCCO)cc1)c1cc(C(=O)OC)ccc1OC	1.08 (inactive)	0.749	-2.98	-4.62 (inactive)	-0.252 (inactive)	0.535 (inactive)
C=CCc1cccc([C@H]2N[C@H](C(=O)O)CC[C@@H]2C)c1	0.517 (inactive)	0.921	-0.441	0.811 (inactive)	–	–
CO[C@H]1COC(=O)[C@H](C)NC(=O)CC=C[C@@H](C)[C@H](NS(=O)(=O)c2ccc(C)cc2)COC(=O)CC=C[C@@H]1C	-0.132 (inactive)	0.407	-0.266	-1.62 (inactive)	–	–
O=C1c2ccccc2[C@](Cc2ccccc2I)(C(=O)NCc2ccccc2)[C@H](c2ccc(CO)cc2)N1Cc1ccccc1C(F)(F)F	0.696 (inactive)	-1.14	-0.794	-1.29 (inactive)	-0.361 (inactive)	-0.331 (inactive)
NC(=O)[C@H]1[C@@H]2C(=O)O[C@@H](c3ccccc3)[C@@H](c3ccccc3)N2[C@@H](c2ccc(O)cc2)[C@]12C(=O)Nc1ccc(C#CCCO)cc12	-0.0876 (inactive)	-0.413	-0.629	-5.7 (inactive)	-0.0158 (inactive)	-0.651 (inactive)
C#CCCCON=C1C[C@@H](O)[C@@H](O)[C@@H]2[C@@H]3C(=O)N(Cc4ccc5c(c4)OCO5)C(=O)[C@@H]3CC[C@@H]12	0.32 (inactive)	0.104	-0.0159	-0.476 (inactive)	–	–
CCOC(=O)C1=CC[C@@H](c2ccccc2)N(S(=O)(=O)c2ccc(C)cc2)[C@H]1C	0.214 (inactive)	0.862	-1.5	-2.38 (inactive)	-0.325 (inactive)	-0.586 (inactive)
COc1cc(Cc2cc3c(c(CCc4ccccc4)n2)[Si](C(C)C)(C(C)C)OC3)cc(OC)c1OC	-0.521 (inactive)	-0.122	-2.33	-3.47 (inactive)	-0.0504 (inactive)	-0.0848 (inactive)
COCCCNC(=O)[C@@]1(Sc2ccc(C)cc2)CC(=O)N(Cc2cc(C(F)(F)F)cc(C(F)(F)F)c2)[C@@H]1c1ccc(CO)cc1I	-0.291 (inactive)	-0.413	-0.709	-1.21 (inactive)	0.007 (inactive)	0.283 (inactive)
CCCC=C(CCC)[C@@H](NS(=O)(=O)c1cccc(C(F)(F)F)c1)c1ccc(C(=O)OC)cc1	0.0637 (inactive)	0.377	0.551	-1.64 (inactive)	0.0948 (inactive)	-0.275 (inactive)
O=C(NCC(O)CO)[C@]1(Cc2ccccc2)N=C(c2ccc(OCCCO)cc2)O[C@@H]1c1ccccc1 (stereo partly specified)	1.61 (inactive)	0.776	-1.62	-4.2 (inactive)	-0.707 (inactive)	-0.655 (inactive)
CC(C)NC(=O)[C@@]1(Cc2ccccc2I)c2ccccc2C(=O)N(C2CCCCC2)[C@H]1c1ccc(CO)cc1	1.02 (inactive)	0.84	-1.89	-4.58 (inactive)	0.551 (inactive)	0.615 (inactive)
CCCCO[C@H]1C[C@H]2C(Br)=C[C@@]1(CO)C(=O)[C@]21CO1	-0.631 (inactive)	-0.329	0.0951	-0.0157 (inactive)	-0.407 (inactive)	-0.291 (inactive)
COCCCNC(=O)[C@@H]1c2ccccc2C(=O)N(CC23CC4CC(CC(C4)C2)C3)[C@H]1c1ccc(CO)cc1	0.428 (inactive)	-0.518	-1.95	-4.65 (inactive)	-0.546 (inactive)	-0.786 (inactive)
CC(=O)NCCCC[C@@H]1NC(=O)[C@@H]2C[C@H](C(=O)NCCCCCNC(=O)CS)[C@H](c3ccc(O)cc3)N2C1=O	0.214 (inactive)	0.132	-0.59	-3.98 (inactive)	1.12 (inactive)	0.99 (inactive)
